Screens deposited in PubChem by National Center for Advancing Translational Sciences (NCATS).
This excerpt belongs to a sample that is enriched for hits.
ClpP mod: qHTS Assay for Activators of ClpP; ATP-dependent Clp protease proteolytic subunit (Bacillus subtilis (strain 168)), P80244; purified B. subtilis ClpP, FRET peptide cleavage, 20 min; Potency, µM (highest dose often 57.5 µM), for inactives: at the top dose activity change, negative = active; 1.9% of 340,000 active; AID 651965, 2013; active = well fitted falling curve with a large enough effect; inconclusive = small, poorly fitted or top-dose-only effect; inactive = no such curve, though single readings can be large or run the other way; note: potency is the fitted concentration of half-maximal effect; the source files actives as falling curves though it sought activators and does not explain the sign; nearly all actives have a fitted effect of over 65% in size
Target sequence (P80244 whole entry, looked up): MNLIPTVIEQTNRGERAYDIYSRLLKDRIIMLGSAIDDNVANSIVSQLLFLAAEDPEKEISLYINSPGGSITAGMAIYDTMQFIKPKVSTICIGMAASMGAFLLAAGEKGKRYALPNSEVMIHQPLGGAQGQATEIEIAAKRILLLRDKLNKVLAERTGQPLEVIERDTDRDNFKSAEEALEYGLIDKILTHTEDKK
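Buffer: 100 mM Tris/HCl pH8, 100 mM KCl, 0.05% low protease BSA, 2.5% glycerol, 0.01% Tween-20. ClpP 10 microg/mL final; 20 min RT; delta FRET normalized to ADEP and DMSO controls.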
N370S GC mod: inhibits or activates N370S mutant glucocerebrosidase | P04062 | N370S GC spleen homogenate, 4MU-glucoside fluorescence | Potency, µM (doses to about 59.4 µM), inactives show at the top dose activity change, negative = inhibition, usual class: inhibitors | 0.092% of 330,000 active | AID 2101;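 note: potency is the fitted concentration of half-maximal effect; 0% = full enzyme activity and -100% = no enzyme basal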
Glioma ERSR ind: induces the endoplasmic reticulum stress response in human glioma cells | U87-MG GRP78 promoter luciferase reporter, 16 h | Potency, µM, for the others: top-dose activation, hits mostly activators | 0.02% of 420,000 active | AID 602332; note: potency is the fitted concentration of half-maximal effect; series mostly up to about 76 µM; % of control where 0% means no effect; nearly all actives have a fitted effect of over 35% in size
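Stably transfected U87-MG glioma cells carrying a GRP78-based luciferase sensor; 16 h compound incubation. Luminescence end-point read 10 min after Bright-Glo addition at room temperature.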
CBFb RUNX1 block: CBF-beta/RUNX1 interaction disruption; Potency, µM (series often up to 59.8 µM), inactives show at the highest dose activity, negative = inhibition, actives largely listed as inhibitors; 230,000 tested, under 10 active; AID 1477; AlphaScreen CBFb-His/RUNX1-biotin binding, biochemical; note: % of control where 0% means no effect
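Interaction loss through any mechanism counts as activity. Pre-formed complex of His-CBF-beta and biotin-RUNX1 (30 nM apiece) is incubated with compound 15 min, then with 50 ng nickel and 50 ng streptavidin beads for 90 min before AlphaScreen detection.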
a7 integrin act: activators of alpha7 integrin expression for muscular dystrophy; alpha7betagal myoblasts, beta-gal FDG fluorescence, 48 h; Potency, µM (series often up to 38.3 µM), for inactives: at the highest dose activation, usual class: activators; 0.064% of 350,000 active; AID 624291;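 note: potency is the fitted concentration of half-maximal effect; 100% = response of the positive control SU9516; nearly all actives have a fitted effect of over 60% in size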
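alpha7betagal+/- myoblasts (passage 13, 250/well) treated 48 h at 37C with compounds at 1:260 dilution of DMSO stock. Lysed, then beta-galactosidase activity read as FDG fluorescence (ex 480/em 540) after 30 min, with pre-read for autofluorescence.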
Anesthetic bind: candidate novel general anesthetic via apoferritin binding. P02791. apoferritin/1-aminoanthracene competitive binding, fluorescence. Potency, µM (highest dose often 77.5 µM), for inactives: at the top dose activity change, negative = displacement, most hits filed as inhibitors. 0.074% of 350,000 active; note: potency is the fitted concentration of half-maximal effect; % is set by controls: 0 for no effect and ±100 for the full control effect; nearly all actives have a fitted effect of over 20% in size
Target sequence (P02791 2-175 limits assumed): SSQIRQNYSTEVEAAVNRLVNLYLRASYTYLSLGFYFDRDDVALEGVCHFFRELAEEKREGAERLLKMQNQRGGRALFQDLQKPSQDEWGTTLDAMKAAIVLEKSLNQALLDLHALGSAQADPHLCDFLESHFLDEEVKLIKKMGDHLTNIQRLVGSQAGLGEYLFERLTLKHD
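Steps: apoferritin (10 uM) was premixed with half-saturated 1-AMA in PBS, compounds were pin-transferred, plates stood 10 min at room temperature, fluorescence was read at 380/535 nm, and curves were fitted with a Hill equation.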
ClpP validation: validation of B. subtilis ClpP protease hits (inhibitors) | purified B. subtilis ClpP, FRET-FV substrate cleavage, 20 min | Potency, µM (series often up to 57.5 µM), inactives show at the top dose activity change, negative = inhibition, actives largely listed as inhibitors | shares compounds with ClpP mod | 40% of 470 active; note: potency is the fitted concentration of half-maximal effect; % is set by controls: 0 for no effect and ±100 for the full control effect; nearly all actives have a fitted effect of over 70% in size
* = called active by the depositor; ? = inconclusive; · = no result shown; [ ] = dose if it differs, or a comment. Unless noted, calls come from the whole dose curve; as a rule, active = well fitted curve in the direction sought with a large enough effect; inconclusive = small, poorly fitted or top-dose-only effect, or another doubt; inactive = no such curve, though single readings can be large; an effect the other way counts as inactive or inconclusive.

SMILES	ClpP mod	N370S GC mod	Glioma ERSR ind	CBFb RUNX1 block	a7 integrin act	Anesthetic bind	ClpP validation
Cc1ccc2c(C(=O)CNc3nc(C)c(C)s3)c(C)[nH]c2c1	-9%	·	5%	·	·	·	·
CCc1nc(Nc2ccncc2)c2oc3ccccc3c2n1	8.9µM*	-1%	-5%	-9%	-50%	-21%	?
N#Cc1nc(-c2ccccc2)oc1NCc1ccco1	5%	-9%	6%	11%	-14%	-7%	·
O=C(NCCSc1c(-c2ccccc2)[nH]c2ccccc12)c1cc2ccccc2oc1=O	32%	29%	1%	-12%[2.36 µM]	4%	-4%	8%
CCOc1ccccc1CNC(=O)c1cnc2sc(N3CCCC3)nn2c1=O	7.9µM*	·	0%	·	·	2%	0%
COc1ccc(-n2c(-c3cccc(OC)c3)nc(=S)c3c2CCCC3)cc1	53%	9%	4%	2%	-19%	-17%	2%
CCCCOn1c(C)c(C(=O)OCC)c2c3nonc3ccc21	18µM*	·	-1%	·	-25%	·	·
O=C(Nc1nccs1)c1cccnc1Cl	-2%	-10%	0%	·	33%	-1%	·
Cc1ccc(C(=O)Nc2cccc(C(F)(F)F)c2)cc1NC(=O)c1nccnc1N	159%	3%	-1%	10%	17%	-9%	?
O=C(Nc1sc2c(c1C(=O)NC1CCCCC1)CCC2)c1ccco1	110%	-3%	-4%	7%	-21%	-7%	?
CCOc1ccccc1C=Nc1ccccc1C(=O)Nc1ccccc1	-3%	?	-4%	11%	23%	67%	·
Cc1ccc(C)c(Nc2nc3c(S(=O)(=O)c4ccccc4)nnn3c3ccccc23)c1	55%	5%	-2%	1%	7%	-2%	22µM*
Cc1cc(C)n(-c2nc(NCCO)c3c4c(sc3n2)CCCC4)n1	-23%	13%	0%	-4%	-6%	-3%	·
COc1ccc(N2C(=O)NC3CC2(C)Oc2ccc(Br)cc23)cc1OC (stereo not drawn)	177%	0%	-2%	5%	-10%	-13%	0%
CC(=O)Oc1ccc2c(C)cc(=O)oc2c1	546%	?	-4%	6%	7%	79%	·
Cc1ccc(NC(=O)c2cnn3c2NC(=C2CC2)C=C3C(F)F)cc1	-8%	·	-1%	·	·	·	·
O=c1cc(-c2ccco2)oc2ccc(Cl)cc12	2.8µM*	10%	2%	4%	13%	1%	?
